The results in this text go back to PubChem BioAssay AID602410 (Johns Hopkins Ion Channel Center, 2012).

Among all 340,000 compounds or so, about 2,800 (0.82%) were called active.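 How the source made its calls: active means B-score under library mean minus 4 SD, starting fluorescence ratio at most library mean plus 5 SD; inactive means the rest.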 The sample as a whole holds a higher share of actives than the screen did.

In the test the target is Potassium channel subfamily K member 3 (Homo sapiens) (UniProt O14649). As to the kind of experiment: human KCNK3 channel inhibitors, primary screen, CHO cells, FluxOR thallium flux, B-score (AID 602410).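 On B-score: more negative B-score means stronger inhibition of thallium flux through KCNK3.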 The conditions noted are these: FluxOR fluorescence, at 10 µM; hits give low values.
Potassium channel subfamily K member 3 (Homo sapiens), sequence (O14649 whole entry, looked up): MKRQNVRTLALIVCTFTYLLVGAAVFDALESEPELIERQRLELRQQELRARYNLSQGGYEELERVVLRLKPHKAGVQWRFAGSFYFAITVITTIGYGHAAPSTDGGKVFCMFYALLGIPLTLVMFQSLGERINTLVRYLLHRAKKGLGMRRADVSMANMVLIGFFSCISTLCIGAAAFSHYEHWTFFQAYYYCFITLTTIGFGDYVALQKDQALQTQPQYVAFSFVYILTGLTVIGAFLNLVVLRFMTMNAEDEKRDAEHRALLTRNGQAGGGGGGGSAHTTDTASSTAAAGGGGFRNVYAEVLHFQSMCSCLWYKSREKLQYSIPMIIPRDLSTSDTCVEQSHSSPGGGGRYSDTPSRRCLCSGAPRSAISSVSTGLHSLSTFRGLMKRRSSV
Regarding `CC(C)c1c(CN(C)C(C)Cc2ccccc2)n(C)n(-c2ccccc2)c1=O` (stereo not given), the B-score entry is “inactive”.
The same measure for `CCCCCCN=C(CC)c1c(O)n(CCCC)c(=O)[nH]c1=O`: -9.07 (active); for `COc1ccc(Br)cc1CNCCc1cccc(Cl)c1`: “inactive”; for `CCCCC(=O)N/N=C/c1c(O)n(CC)c(=S)n(CC)c1=O`: “inactive”.
The same measure for `CCOC(=O)C(O)(c1ccc(N=Cc2ccccc2O)c(C)c1)C(F)(F)F` (stereo not given): “inactive”; for `COc1ccc(C(=O)C2CCCN(Cc3ccc(C)s3)C2)cc1OC` (stereo not given): “inactive”.
For the compound `Cc1cc(C(=O)OCC(=O)Nc2c(F)cccc2F)c(C)n1C1CC1`, the B-score result was “inactive”.
The same measure for `CCOC(=O)C1SC2(C(F)(F)C(F)F)CC1(O)c1c(c(OC)c3occc3c1OC)O2` (stereo not given): -10.9 (active); for `CCC(=NCCCO)c1c(O)n(-c2ccc(OC)cc2)c(=O)[nH]c1=O`: “inactive”.
Take `CCN1CCN(Cc2cc(OC)c3c(c2)OCO3)CC1`: the B-score result is “inactive”.
The value for `Oc1cc2c(cc1CN1CCN(c3ccccc3)CC1)OCO2` was “inactive”.
The same measure for `COc1ccccc1C1=NCc2nnc(CSC)n2-c2ccc(Cl)cc21`: -9.71 (active); for `CCCCn1c(O)c(C(CC)=NCc2ccco2)c(=O)[nH]c1=O`: “inactive”; for `CNCC(O)c1cc(F)c(OCc2ccccc2)c(OCc2ccccc2)c1F` (stereo not given): “inactive”.
The same measure for `CC12CN3CC(C)(CN(C1)C3c1cccs1)C2` (stereo not given): “inactive”.
